Measurements taken from ChEMBL document CHEMBL3988442, “University of Dundee, Small-Polar-MMV Screening Library” (2021).
For some of these results: Measured potencies and affinities stand elsewhere.

Legend:
Set-up in all cases: scale not given: direction of the effect not stated beside the values
[1] = target: Protein translocase subunit SecA (Escherichia coli (strain K12)) (UniProt P10408); assay: Assay to Identify E. coli SecA ATPase Inhibitors; type: functional; settings: 30 µM
[2] = target: T1, Ubiquitin-activating enzyme e1, putative (Leishmania donovani (strain BPK282A1)) (UniProt E9BSI1); assay: Leishmania donovani Ubiquitin Activating Enzyme (LdE1); type: functional; settings: 30 µM
T1 sequence (whole entry): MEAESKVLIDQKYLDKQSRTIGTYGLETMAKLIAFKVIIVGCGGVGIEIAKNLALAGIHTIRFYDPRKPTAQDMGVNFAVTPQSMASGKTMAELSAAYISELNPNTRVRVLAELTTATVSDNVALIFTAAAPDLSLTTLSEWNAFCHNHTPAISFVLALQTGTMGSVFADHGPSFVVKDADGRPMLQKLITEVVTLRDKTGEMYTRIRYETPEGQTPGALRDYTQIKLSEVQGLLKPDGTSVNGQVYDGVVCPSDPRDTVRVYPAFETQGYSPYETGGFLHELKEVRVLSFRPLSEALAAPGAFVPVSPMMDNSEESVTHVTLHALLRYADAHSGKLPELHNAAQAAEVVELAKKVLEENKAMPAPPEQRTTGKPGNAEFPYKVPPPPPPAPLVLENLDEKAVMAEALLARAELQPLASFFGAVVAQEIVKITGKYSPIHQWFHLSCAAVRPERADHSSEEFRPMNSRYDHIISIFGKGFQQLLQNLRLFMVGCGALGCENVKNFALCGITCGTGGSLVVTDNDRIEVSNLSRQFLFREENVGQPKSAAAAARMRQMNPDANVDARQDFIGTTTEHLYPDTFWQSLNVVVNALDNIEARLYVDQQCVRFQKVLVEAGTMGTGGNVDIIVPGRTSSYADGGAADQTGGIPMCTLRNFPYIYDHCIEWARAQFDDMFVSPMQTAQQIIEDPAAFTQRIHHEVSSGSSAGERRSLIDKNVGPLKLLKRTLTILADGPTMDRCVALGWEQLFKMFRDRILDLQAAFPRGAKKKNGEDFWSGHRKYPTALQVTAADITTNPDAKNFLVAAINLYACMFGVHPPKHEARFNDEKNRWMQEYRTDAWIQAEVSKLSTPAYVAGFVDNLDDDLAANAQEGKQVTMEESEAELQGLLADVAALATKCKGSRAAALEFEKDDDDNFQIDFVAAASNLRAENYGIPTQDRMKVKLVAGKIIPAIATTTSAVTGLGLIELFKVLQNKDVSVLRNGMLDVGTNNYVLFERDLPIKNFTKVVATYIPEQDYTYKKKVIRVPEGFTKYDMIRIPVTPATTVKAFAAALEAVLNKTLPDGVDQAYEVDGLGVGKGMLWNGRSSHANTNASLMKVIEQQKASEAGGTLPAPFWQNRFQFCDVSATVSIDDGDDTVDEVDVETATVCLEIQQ

[3] = target: AMP-activated protein kinase, AMPK (Homo sapiens) (UniProt P54646+O43741+P54619+Q9UGJ0+Q9Y478+Q13131+Q9UGI9); assay: AMP-dependent Kinase enzyme assay. An in vitro enzyme assay that detects ADP turnover that is directly proportional to AMPK activity. This uses naive AMPK that is activated during the assay with MK-8722; type: functional; settings: 30 µM
[4] = target: Sialic acid-binding Ig-like lectin 9 (Homo sapiens) (UniProt Q9Y336); assay: Hs-Siglec9 ALPHAscreen SOP 20170721; settings: 10 µM
Sequence of Sialic acid-binding Ig-like lectin 9 (Homo sapiens) (Q9Y336 whole entry): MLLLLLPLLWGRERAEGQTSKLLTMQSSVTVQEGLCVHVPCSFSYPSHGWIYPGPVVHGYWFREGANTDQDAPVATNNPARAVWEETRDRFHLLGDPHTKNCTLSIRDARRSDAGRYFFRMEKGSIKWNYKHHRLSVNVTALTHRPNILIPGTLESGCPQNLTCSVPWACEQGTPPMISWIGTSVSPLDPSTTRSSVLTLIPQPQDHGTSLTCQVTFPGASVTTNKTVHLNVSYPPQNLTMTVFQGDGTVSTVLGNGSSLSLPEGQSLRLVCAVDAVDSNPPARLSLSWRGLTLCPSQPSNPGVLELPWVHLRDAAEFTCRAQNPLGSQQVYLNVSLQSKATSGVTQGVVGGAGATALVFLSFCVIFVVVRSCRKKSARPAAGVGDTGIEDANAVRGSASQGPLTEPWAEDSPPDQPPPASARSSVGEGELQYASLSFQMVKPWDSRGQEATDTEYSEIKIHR

[5] = tested on: Trypanosoma cruzi; assay: Trypanosoma cruzi phosphomannomutase and mannose-1-phosphate guanylyltransferase assay; type: functional; settings: 10 µM
[6] = target: T2, Arginase-2, mitochondrial (Homo sapiens) (UniProt P78540); assay: in vitro enzyme assay to detect the production of urea directly proportional to the activity of Arginase II; type: functional; settings: 33.3 µM; also: in the data most compounds retested in dose-response had high values
T2 sequence (whole entry): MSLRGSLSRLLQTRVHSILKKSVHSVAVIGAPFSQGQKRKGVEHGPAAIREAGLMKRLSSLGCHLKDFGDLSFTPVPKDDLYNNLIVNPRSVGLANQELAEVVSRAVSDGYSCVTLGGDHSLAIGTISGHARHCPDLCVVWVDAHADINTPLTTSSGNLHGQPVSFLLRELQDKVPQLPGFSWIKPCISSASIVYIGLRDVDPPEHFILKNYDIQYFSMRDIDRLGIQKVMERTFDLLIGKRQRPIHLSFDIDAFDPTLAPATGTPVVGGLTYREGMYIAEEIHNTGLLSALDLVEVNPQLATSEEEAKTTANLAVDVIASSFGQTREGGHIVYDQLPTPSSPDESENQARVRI

[7] = target: T3, Proteasome subunit beta (Trypanosoma cruzi) (UniProt O96673); assay: Trypanosoma cruzi proteasome chymotrypsin-like activity (TcProtChymo) assay.; also: in the data most compounds retested in dose-response had high values; type: functional; settings: 9.37 µM
T3 sequence (whole entry): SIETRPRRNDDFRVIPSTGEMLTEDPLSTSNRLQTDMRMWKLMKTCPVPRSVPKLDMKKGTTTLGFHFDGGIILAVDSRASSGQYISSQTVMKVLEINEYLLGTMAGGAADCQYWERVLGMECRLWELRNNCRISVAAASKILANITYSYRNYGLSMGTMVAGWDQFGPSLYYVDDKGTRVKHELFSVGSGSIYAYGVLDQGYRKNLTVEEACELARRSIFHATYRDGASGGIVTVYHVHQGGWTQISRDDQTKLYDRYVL

[8] = species on record: Homo sapiens; assay: To identify inhibition of the IFN signalling (Jak-Stat) pathway via expression of an eGFP reporter gene under the control of an IFN-stimulated response element (ISRE) containing MxA promoter.; type: functional; settings: 30 µM
[9] = target: T4, Tyrosyl-tRNA synthetase, putative (Trypanosoma cruzi (strain CL Brener)) (UniProt Q4DSP6); assay: Trypanosoma cruzi tyrosyl tRNA synthetase (TcYRS) _High Tyrosine SOP; type: functional; settings: 30 µM; also: in the data most compounds retested in dose-response had high values
T4 sequence (whole entry): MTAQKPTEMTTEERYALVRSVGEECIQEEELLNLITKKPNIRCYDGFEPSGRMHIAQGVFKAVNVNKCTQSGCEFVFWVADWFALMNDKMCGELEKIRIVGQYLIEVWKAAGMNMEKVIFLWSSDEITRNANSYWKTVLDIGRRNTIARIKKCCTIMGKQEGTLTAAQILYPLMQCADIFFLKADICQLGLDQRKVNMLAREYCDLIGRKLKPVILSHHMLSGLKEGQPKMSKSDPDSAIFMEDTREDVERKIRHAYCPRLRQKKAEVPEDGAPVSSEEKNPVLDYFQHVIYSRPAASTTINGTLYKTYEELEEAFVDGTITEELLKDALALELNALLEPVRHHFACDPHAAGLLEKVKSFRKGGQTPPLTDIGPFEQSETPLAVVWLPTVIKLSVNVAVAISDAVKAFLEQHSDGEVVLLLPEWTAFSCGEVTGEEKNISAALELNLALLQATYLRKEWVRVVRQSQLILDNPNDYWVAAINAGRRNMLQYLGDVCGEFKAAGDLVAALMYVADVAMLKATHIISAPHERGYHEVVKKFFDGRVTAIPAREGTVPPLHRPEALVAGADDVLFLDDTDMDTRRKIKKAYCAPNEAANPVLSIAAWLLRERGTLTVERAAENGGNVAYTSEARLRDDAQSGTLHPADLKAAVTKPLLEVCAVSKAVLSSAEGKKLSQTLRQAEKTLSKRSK

[10] = target: T4, Tyrosyl-tRNA synthetase, putative (Trypanosoma cruzi (strain CL Brener)); assay: Trypanosoma cruzi tyrosyl tRNA synthetase (TcYRS) SOP; type: functional; settings: 30 µM
[11] = target: Chromo domain-containing protein 1 (Saccharomyces cerevisiae (strain ATCC 204508 / S288c) (Baker's yeast)) (UniProt P32657); assay: ScCHD-1 Enzyme Inhibition Assay; type: functional; settings: 30 µM; also: in the data most compounds retested in dose-response had high values
Sequence of Chromo domain-containing protein 1 (Saccharomyces cerevisiae (strain ATCC 204508 / S288c) (Baker's yeast)) (P32657 whole entry, the tested form may be a part): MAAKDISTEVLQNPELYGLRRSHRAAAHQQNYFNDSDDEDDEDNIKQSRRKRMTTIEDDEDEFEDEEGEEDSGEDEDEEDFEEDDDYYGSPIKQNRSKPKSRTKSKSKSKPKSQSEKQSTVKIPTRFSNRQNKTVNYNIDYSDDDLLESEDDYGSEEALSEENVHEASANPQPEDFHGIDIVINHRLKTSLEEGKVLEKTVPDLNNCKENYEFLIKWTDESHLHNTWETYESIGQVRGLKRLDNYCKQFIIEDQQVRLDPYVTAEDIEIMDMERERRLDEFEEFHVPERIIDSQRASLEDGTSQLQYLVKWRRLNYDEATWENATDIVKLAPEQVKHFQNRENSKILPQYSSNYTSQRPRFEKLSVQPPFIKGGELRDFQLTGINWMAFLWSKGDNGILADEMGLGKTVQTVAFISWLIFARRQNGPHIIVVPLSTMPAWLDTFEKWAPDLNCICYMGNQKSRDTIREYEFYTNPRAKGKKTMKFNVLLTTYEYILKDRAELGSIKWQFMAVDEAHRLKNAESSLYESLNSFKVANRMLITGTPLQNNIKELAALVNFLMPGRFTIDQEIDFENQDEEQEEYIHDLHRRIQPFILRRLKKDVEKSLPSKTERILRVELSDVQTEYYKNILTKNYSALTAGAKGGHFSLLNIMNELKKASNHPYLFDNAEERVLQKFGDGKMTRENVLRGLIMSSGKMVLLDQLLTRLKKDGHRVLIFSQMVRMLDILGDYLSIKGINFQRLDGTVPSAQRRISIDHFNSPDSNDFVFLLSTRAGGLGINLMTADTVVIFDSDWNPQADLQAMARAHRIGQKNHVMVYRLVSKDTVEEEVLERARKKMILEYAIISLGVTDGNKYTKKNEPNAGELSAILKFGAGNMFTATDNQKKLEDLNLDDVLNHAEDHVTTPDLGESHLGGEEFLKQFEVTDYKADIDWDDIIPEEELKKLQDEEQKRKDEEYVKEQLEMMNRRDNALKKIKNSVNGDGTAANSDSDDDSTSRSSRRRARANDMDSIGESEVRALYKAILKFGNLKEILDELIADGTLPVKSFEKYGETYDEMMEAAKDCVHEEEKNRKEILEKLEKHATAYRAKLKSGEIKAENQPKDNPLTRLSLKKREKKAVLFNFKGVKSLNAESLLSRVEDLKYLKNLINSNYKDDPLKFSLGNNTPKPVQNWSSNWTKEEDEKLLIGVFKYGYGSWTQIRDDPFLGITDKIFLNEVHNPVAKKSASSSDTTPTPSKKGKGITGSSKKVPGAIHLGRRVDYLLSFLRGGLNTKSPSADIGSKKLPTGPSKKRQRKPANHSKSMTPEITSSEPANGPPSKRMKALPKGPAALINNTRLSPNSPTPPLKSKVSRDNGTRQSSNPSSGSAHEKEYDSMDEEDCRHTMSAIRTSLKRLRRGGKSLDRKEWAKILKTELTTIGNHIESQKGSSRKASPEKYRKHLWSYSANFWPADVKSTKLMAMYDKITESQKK

Sequence of Protein translocase subunit SecA (Escherichia coli (strain K12)) (P10408 whole entry): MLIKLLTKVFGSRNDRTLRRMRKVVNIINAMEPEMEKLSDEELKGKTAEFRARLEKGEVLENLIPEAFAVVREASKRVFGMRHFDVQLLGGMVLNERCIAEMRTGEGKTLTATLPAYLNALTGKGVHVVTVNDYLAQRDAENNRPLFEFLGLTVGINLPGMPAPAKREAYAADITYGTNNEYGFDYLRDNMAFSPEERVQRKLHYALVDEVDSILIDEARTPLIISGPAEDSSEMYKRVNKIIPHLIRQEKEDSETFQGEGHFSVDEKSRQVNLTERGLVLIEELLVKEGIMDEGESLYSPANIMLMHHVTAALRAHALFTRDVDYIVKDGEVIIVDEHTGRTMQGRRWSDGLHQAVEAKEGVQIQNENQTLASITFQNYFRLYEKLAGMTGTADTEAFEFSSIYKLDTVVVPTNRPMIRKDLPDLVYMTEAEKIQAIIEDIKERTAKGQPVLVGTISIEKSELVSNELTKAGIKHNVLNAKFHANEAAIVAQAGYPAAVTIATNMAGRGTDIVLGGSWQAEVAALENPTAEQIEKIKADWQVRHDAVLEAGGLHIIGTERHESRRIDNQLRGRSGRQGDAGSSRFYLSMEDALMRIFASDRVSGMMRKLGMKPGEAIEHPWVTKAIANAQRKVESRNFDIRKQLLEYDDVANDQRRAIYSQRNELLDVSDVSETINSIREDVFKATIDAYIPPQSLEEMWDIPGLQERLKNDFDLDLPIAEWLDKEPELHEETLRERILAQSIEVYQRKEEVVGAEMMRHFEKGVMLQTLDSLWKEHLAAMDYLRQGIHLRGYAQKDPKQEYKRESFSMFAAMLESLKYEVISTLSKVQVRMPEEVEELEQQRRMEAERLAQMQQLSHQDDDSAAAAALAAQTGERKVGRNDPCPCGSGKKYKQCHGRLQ

| Structure (SMILES) | Percent Effect [1] [%] | Percent Effect [2] [%] | Percent Effect [3] [%] | Percent Effect [4] [%] | Percent Effect [5] [%] | Percent Effect [6] [%] | Percent Effect [7] [%] | Percent Effect [8] [%] | Percent Effect [9] [%] | Percent Effect [10] [%] | Percent Effect [11] [%] |
| --- | --- | --- | --- | --- | --- | --- | --- | --- | --- | --- | --- |
| CCn1nnc2c1C(COC)CN(C(=O)Cc1cccs1)C2 (stereo unspecified) | -0.417 | 5.41 | -1.12 | -5.98 | -2.93 | -2.5 | 17.8 | -0.944 | 6.93 | 8.54 | 5.86 |
| O=C(c1ccccn1)N1CCc2c(nc(N3CCCC3)[nH]c2=O)C1 | -7.12 | 12.2 | 0.895 | 26.1 | 0.198 | -3.48 | 7.64 | 10.1 | 3.23 | 11.7 | -17.3 |
| CC1COCCN1Cc1nc(-c2cccs2)no1 (stereo unspecified) | -2.46 | 10.8 | 138 | -4.28 | -3.49 | -2.4 | 11.5 | 13.2 | 4.43 | 13.6 | -7.61 |
| Cc1nc(C(C)(C)NC(=O)Nc2ccccc2)no1 | -11.3 | -2.74 | 2.23 | -0.244 | -3.53 | 3.18 | 6.92 | 17.2 | -2.15 | 0 | -0.168 |
| Cc1nc(C2CCCN(C(=O)c3cc(Cl)c[nH]3)C2)no1 (stereo unspecified) | -5.67 | 12.7 | -0.617 | 10.9 | 3.87 | -6.46 | 1.88 | -5.6 | 5.42 | 13.9 | -7.78 |
| Cc1nnc2n1CCN(CCC(=O)Nc1sccc1C#N)C2 | -2.38 | 13.2 | -4.92 | 7.34 | 0.84 | -0.719 | 10.4 | 9.54 | 6.4 | 18.5 | -2.88 |
| Cn1cnnc1S(=O)(=O)C1CCN(S(=O)(=O)c2c(Cl)cccc2Cl)CC1 | -1.95 | 0 | 5.5 | -4.3 | -1.76 | -2.27 | 4.97 | 6.49 | 0 | 0 | 0.0853 |
| O=C(CCNC(=O)c1ccoc1)Nc1c(F)cccc1F | 0.646 | 18.2 | -4.32 | 5.34 | -2.84 | 4.42 | 18.8 | 14 | 6.67 | 21.2 | -3.32 |
| Cc1ccc(CNCc2nnc3n2CCCC3C(F)(F)F)o1 (stereo unspecified) | -2.71 | 5.33 | 2.9 | -7.37 | -6.13 | -3.12 | 8.54 | 11.4 | 0.546 | 3.7 | -5.76 |
| O=C(CCc1cccs1)N1CCC(Nc2cccnn2)CC1 | -7.51 | -23.7 | -9.73 | 4.64 | 8.87 | 1.8 | 9.73 | 5.28 | 9.36 | 23.5 | -11.1 |
| COc1cc(CNC(=O)CNc2cc(Cl)ccc2OC)ccn1 | -4.04 | 0 | -0.0708 | 2.86 | -2.55 | 0.802 | 3.6 | 9.38 | -4.43 | 3.7 | 0.373 |
